Test results taken from PubChem BioAssay (Tox21).
Several values for one entry are separate records, joined by “and”; a condition that tells them apart may be missing. Equal entries are not always repeated. Values without a mark were called inactive. Activity calls are given as the source filed them. Calls follow the shape of the full dose curve.

What follows are molecules tested against Gonadotropin-releasing hormone receptor (Homo sapiens) (UniProt P30968) (assay: Human gonadotropin-releasing hormone receptor (GnRHR) small molecule agonists, calcium flux assay in GnRHR-HEK293 cells (AID 1920063; also: nearly all actives have a fitted effect of over 35% in size)). Conditions: calcium flux fluorescence, agonist mode; series mostly up to 57.6 µM; activity change: at the top concentration.
Text: National Center for Advancing Translational Sciences [NCATS]
Division of Preclinical Innovation [DPI]
U.S. Environmental Protection Agency [EPA]
National Institutes of Environmental Health Sciences [NIEHS]
National Toxicology Program [NTP]
U.S. Food and Drug Administration [FDA]
Gonadotropin-releasing hormone receptor (GnRHR) is a G-protein-coupled receptor (GPCR) and acts (through phospholipase C) to increase intracellular inositol trisphosphate and then release intracellular calcium stores. Cell-based GnRHR-Hek293 calcium influx assay is using HEK293 cells that have been genetically engineered to express the human GnRHR, which activity can be measured by calcium signaling. A compound/drug can activate (agonist) GnRHR that can be monitored by levels of intracellular calcium.
GnRHR-HEK293 cells developed by Codex Corp contain human GnRHR reporter gene, which was stably integrated into HEK 293 cells. The compound activation can be detected by fluorescence intensity via calcium flux assay. This cell line has been used to screen the Tox21 10K compound library to identify GnRHR agonists.
GnRHR-Hek293 cells were dispensed at 1500cells/4uL/well in 1536-well black wall/clear bottom plates using a multidrop dispenser. After the assay plates were incubated at a 37 C/5% CO2 incubator for 18 hours, 4 uL of Calcium Dye Solution was added to each well. The plates were incubated at 37 C for 1 hour. For agonist mode, 23 nL of compounds dissolved in DMSO, positive controls or DMSO only was transferred to the assay plate by a pin tool station. The fluorescence intensity in the plates was measured using FDSS 7000EX kinetic plate reader with a filter set of Ex/Em=480/540 for 3 min at 1 sec intervals. Each test compound was measured at 15 concentrations and in triplicates.
% is scaled to controls: 0 for no effect and ±100 for the full control effect; potency is read from the fitted curve at half-maximal effect.

Sequence of Gonadotropin-releasing hormone receptor (Homo sapiens) (P30968 whole entry, looked up): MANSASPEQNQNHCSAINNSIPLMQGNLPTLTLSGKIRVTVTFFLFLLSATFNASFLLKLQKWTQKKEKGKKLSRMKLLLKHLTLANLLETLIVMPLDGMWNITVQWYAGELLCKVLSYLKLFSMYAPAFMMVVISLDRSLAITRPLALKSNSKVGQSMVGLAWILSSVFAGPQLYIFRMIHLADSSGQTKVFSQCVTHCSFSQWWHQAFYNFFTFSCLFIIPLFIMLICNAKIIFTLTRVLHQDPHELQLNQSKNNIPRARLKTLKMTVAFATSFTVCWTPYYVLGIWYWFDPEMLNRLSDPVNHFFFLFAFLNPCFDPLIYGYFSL

Structure (SMILES) | activity change | Potency
COCCOCCOCCOCCOCCO | 1.08% | 
Cc1cccc(S(=O)(=O)O)c1C | 0.44% | 
O=C(O)c1cccc(C(F)(F)F)c1 | 1.29% | 
CC1CC(O)CC(C)(C)C1 (stereo not given) | 0.179% | 
O=C1CCC(=O)N1 | 0.52% | 
CC(C[N+](C)(C)C)OC(N)=O (stereo not given) |  | 13.5 µM (active)
CCCCCCOCCOCCO |  | inactive
CC(C)(C)S | -1.02% | 
Cc1ccc(N)cc1[N+](=O)[O-] | 0.0419% | 
NCCNCCNCCNCCN |  | inactive
CC1=CCC(C(C)C)=CC1 | 1.21% | 
CN(C)CCCN(C)CCCN(C)C | -1.12% | 
O=C(O)c1cc(O)c(O)c(O)c1 |  | inactive
CNc1ccccc1 | 0.197% | 
C=CC(=O)CC | 0.345% | 
COc1cccc(OC)c1C(=O)O | 0.0263% | 
CCCCCCCN | 0.493% | 
C=C(C)C(=O)NCCCN(C)C | -0.237% | 
CCCCCCCCCCC | -0.484% | 
O=C1OC(=O)c2c(Cl)c(Cl)c(Cl)c(Cl)c21 |  | inactive

Structure (SMILES) | activity change | Potency
CCCCC(CC)COC(=O)CCCCCCCC(=O)OCC(CC)CCCC (stereo not given) | 0.165% | 
CC(O)C(C)O (stereo not given) | -0.199% | 
CC(=O)OCC(=O)Nc1cc(C#N)cc(NC(=O)COC(C)=O)c1Cl | -0.808% [at 26.4 µM, active compounds read high] | 
O=C1CC2(CCCC2)CC(=O)N1CCCCN1CCN(c2ncccn2)CC1 |  | inactive
CCCCCCCCCCCC(=O)OCC(C)OC(=O)CCCCC(=O)O (stereo not given) | 4.49% [at 26.4 µM, active compounds read high] | 
Nc1c(Br)cc([N+](=O)[O-])cc1Br | 0.478% | 
CC/C=C\CCO | 1.85% | 
O=C1OC2(c3ccc(O)cc3Oc3cc(O)ccc32)c2ccccc21 |  | 389 nM (active) and 1.9 µM (active)
O=C[C@H](O)[C@H](O)[C@H](O)CO | -0.816% | 
N#C[C@@H]1C[C@@H]2C[C@@H]2N1C(=O)[C@@H](N)C12CC3CC(CC(O)(C3)C1)C2 | -1.73% [at 26.4 µM, active compounds read high] | 
Cc1cc(O)cc2c1O[C@](C)(CCC[C@H](C)CCC[C@H](C)CCCC(C)C)CC2 | 0.557% [at 26.4 µM, active compounds read high] | 
Nc1cc([N+](=O)[O-])ccc1Cl | 0.08% | 
O=C(O)c1cc(=O)[nH]c(=O)[nH]1 |  | inactive
Nc1nc(=O)n([C@@H]2O[C@H](CO)[C@@H](O)[C@@H]2F)cc1I | -0.551% [at 26.4 µM, active compounds read high] | 
COCCOCCOCCOCCOC | 0.992% | 
C1CCCC1 | -2.31% | 
CC(=O)N1CCN(c2ccc(O)cc2)CC1 | 0.0937% [at 26.4 µM, active compounds read high] | 
Oc1ccc2cc(SSc3ccc4cc(O)ccc4c3)ccc2c1 | 12.4% | 
Cc1ccccc1C | 1.75% | 
Cc1ccc(Nc2ccc(O)c3c2C(=O)c2ccccc2C3=O)cc1 | 0.162% | 
